Sampled rows, rich in hits. Any-hit rate of the full collection: about 6.1%.
D1 antagonist = blocks dopamine activation of the human D1 receptor; P21728; HEK293 TREx D1 cells, calcium flux, dopamine EC80; hits give low values; activity change, negative = inhibition, % at 10 µM; 360,000 tested, 3.2% active; AID 504652; in the data active = activity change below about -30%
Target sequence (P21728 whole entry, looked up): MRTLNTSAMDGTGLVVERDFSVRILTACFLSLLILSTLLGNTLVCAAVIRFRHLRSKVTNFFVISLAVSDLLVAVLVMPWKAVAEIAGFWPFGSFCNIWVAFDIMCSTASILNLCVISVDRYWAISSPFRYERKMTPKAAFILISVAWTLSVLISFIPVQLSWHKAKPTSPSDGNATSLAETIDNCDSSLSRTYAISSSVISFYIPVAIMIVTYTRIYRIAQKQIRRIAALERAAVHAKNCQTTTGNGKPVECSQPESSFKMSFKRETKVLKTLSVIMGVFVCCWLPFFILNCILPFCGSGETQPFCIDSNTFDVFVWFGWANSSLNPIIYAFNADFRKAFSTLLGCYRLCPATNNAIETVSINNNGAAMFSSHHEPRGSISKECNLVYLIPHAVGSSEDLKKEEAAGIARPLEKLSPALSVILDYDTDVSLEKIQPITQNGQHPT
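Using tetracycline-induced force-coupled D1 Hek293 cells and a calcium dye, signals were followed for 180 s after compound, then for 180 s after EC80 dopamine, to detect inhibitors.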
DRD3 antagonist = blocks the human D3 dopamine receptor; P35462; 360,000 tested, 2.5% active; AID 652054; max response, negative = inhibition, %; D3R cells, DiscoveRx beta-arrestin luminescence, antagonist mode; hits give low values; in the data active = max response below about -50%; inconclusive = no clear call, values can overlap the other calls
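Cells expressing the human receptor were seeded at 1500 cells/well, incubated overnight at 37 degrees C in 5% CO2, then exposed to library compounds with dopamine controls for 90 minutes at 37 degrees C before luminescent detection.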
D1 agonist = activates the human D1 dopamine receptor. P21728. HEK293 T-REx D1 cells, calcium flux, agonist mode. activation, % at 2 µM. 360,000 tested, 1% active. AID 504660; in the data active = activation above about 30%
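Agonism was scored from calcium flux recorded over 180 s (1 read/s) after pintool compound addition, following a 10-cycle baseline. Cells were inducible force-coupled HEK293 TREx D1, plated overnight at 30 C and loaded with no-wash calcium dye.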
D1 potentiator = human D1 dopamine receptor positive modulation | P21728 | HEK293 TREx D1 cells, calcium flux, dopamine EC20 potentiation | potentiation, % at 10 µM | 360,000 tested, 0.036% active | AID 504651; in the data active = potentiation above about 30%
DRD3 agonist = activates the human D3 dopamine receptor; 410,000 tested, 0.58% active; D3R DiscoveRx beta-arrestin cells, luminescence, 90 min; max activation, %; in the data active = max activation above about 30%
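Agonist mode: compounds and dopamine controls were applied to plated cells for 90 min at 37 degrees C after an overnight attachment at 1500 cells/well. Luminescent read-out followed 30 - 60 minutes at room temperature with DiscoveRx detection reagent.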
Of the large screens only hits and unclear results are named; the others gave an inactive call; ! = not active in a repeat.

O=C(CCN1CCN(C(c2ccccc2)c2ccccc2)CC1)N/N=C/c1ccc(O)cc1	D1 antagonist -72, DRD3 antagonist inconclusive
O=C(CSc1nnnn1-c1ccc(O)cc1)c1cc2ccccc2o1	D1 agonist 32.3
C[C@H](CO)N1C[C@H](C)[C@@H](CN(C)S(=O)(=O)c2cn(C)cn2)Oc2c(NS(=O)(=O)c3ccccc3)cccc2C1=O	DRD3 agonist 49 (no result: D1 antagonist, D1 agonist, D1 potentiator)
COc1ccc(NC(=O)Nc2cccc([N+](=O)[O-])c2)cc1Cl	D1 antagonist -57.1
C/C(=N\NC(=O)c1cc(C)oc1C)c1ccc2ccccc2c1	D1 antagonist -42
CCCCOc1ccc(-c2nc(/C=N/c3nccs3)c(O)o2)cc1	none
O=S1(=O)NC(=NCCc2ccccn2)c2ccccc21	none
Cc1ccc(CN2CCN(c3ccccn3)CC2)s1	DRD3 antagonist inconclusive, DRD3 agonist 59.6
O=C(CNC(=O)c1ccc2ccccc2c1)NCc1ccc(F)cc1	DRD3 antagonist inconclusive
CCCNC(=O)C(Cc1cccc(Cl)c1)NC(=O)c1ccc(C#N)cc1 (centres undefined)	none
Cc1sc2nc(C3CC3)nc(SCC(=O)N3CCc4ccccc4C3)c2c1C	DRD3 agonist 46
O=C(N/N=C/c1cc(Cl)cc([N+](=O)[O-])c1O)c1ccc2c(c1)OCO2	DRD3 antagonist -67.3
CCc1nnc(NC(=O)[C@@H](NS(=O)(=O)c2ccc3c(c2)OCCO3)C(C)C)s1	none (no result: D1 antagonist, D1 agonist, D1 potentiator)
CC(C)c1ccc(NC(=O)CN2C(=O)NC3(CCCCCCC3)C2=O)cc1	none (no result: D1 antagonist, D1 agonist, D1 potentiator)
CCc1cccc(C)c1NC(=O)c1nc2ccccc2nc1N1CCCCC1	none (no result: DRD3 antagonist)
N#Cc1cccc(C(c2nnnn2C2CCCC2)N2CCC(Cc3ccccc3)CC2)c1 (centres undefined)	none
Cc1ccc2ccc(C(Nc3ccccn3)c3ccccc3)c(O)c2n1 (centres undefined)	DRD3 antagonist -59.4
O=C(Nc1ccccc1)Nc1ccccc1	D1 antagonist -33, DRD3 antagonist inconclusive
Cc1ccc(-c2cc(C(F)(F)F)n3nc(C(=O)NCC45CC6CC(CC(C6)C4)C5)cc3n2)cc1	none (no result: DRD3 antagonist)
O=C1CCCC2=C1C(c1ccc(O)c(O)c1)Nc1ccc3ccccc3c12 (centres undefined)	none (no result: D1 antagonist, D1 agonist, D1 potentiator)
CCOc1cccc(Oc2ncccc2C(=O)/C(C#N)=C/N(C)C)c1	D1 antagonist -38
COc1ccc(-n2c(O)c(C=Nc3ccccc3)c3ccccc3c2=O)cc1	none
CC1CCCC(C)N1C(=O)CN1C(=O)NC2(CCOc3ccccc32)C1=O (centres undefined)	D1 antagonist -31
CN1CCN(C(CNC(=O)C(=O)Nc2ccc(F)cc2F)c2ccc3c(c2)OCO3)CC1 (centres undefined)	none (no result: DRD3 antagonist)
O=C(Oc1ccc2c(c1)O/C(=C\c1ccncc1)C2=O)c1cccs1	DRD3 antagonist inconclusive, D1 agonist 37
CCn1c(NC(=O)/C=C/c2ccc(F)cc2)nc2ccccc21	none (no result: D1 potentiator)
NC(=S)N/N=C1\CCOc2ccc(F)cc21	none
CC(C)(C)OC(=O)N1CCC[C@H]1c1nnc(SCc2ccc(Cl)cc2)o1	none
Cc1cc(NS(=O)(=O)c2ccc(NC(=O)c3c(F)c(F)c(F)c(F)c3F)cc2)nc(C)n1	D1 antagonist -49
Cc1nc2nc(C)n(CCN3CCOCC3)c(=O)c2c(-c2cccc([N+](=O)[O-])c2)c1C(=O)CCCCCCCCCCN1CCC(c2ccccc2)(c2ccccc2)CC1	DRD3 antagonist -93 (no result: D1 antagonist, D1 agonist, D1 potentiator)
CCOC(=O)c1c(C)oc2ncnc(Nc3cc(C)cc(C)c3)c12	none (no result: DRD3 antagonist)
CCc1ccccc1NC(=O)CSc1nnc(COc2ccccc2Cl)o1	none (no result: DRD3 antagonist)
CC(=O)c1c(C)[nH]c(C(=O)COc2cc(C)ccc2C(C)C)c1C	D1 antagonist -36
CCC(C)NC(=O)Cn1c(=O)n(CCCC(=O)NCc2ccc(C)cc2)c(=O)c2ccccc21 (centres undefined)	none (no result: DRD3 antagonist)
COc1ccc(/C=N/NC(=O)c2ccc(-n3cnnn3)cc2)cc1	D1 antagonist -65
O=Cc1ccccc1OCCOc1ccc([N+](=O)[O-])cc1	D1 antagonist -31
CCOC(=O)N1CCC(NCCNC(=O)c2ccc(F)cc2)CC1	none
O=C(CN1CCN(c2ccccn2)CC1)Nc1ccc(F)c(F)c1	none
CCOc1ccc(NC(=O)NC(C)c2c(-n3cccc3)sc(C)c2C)cc1 (centres undefined)	none (no result: DRD3 antagonist)
CCc1nc(SCC#N)c(C#N)cc1C	D1 antagonist -34 (no result: DRD3 antagonist, DRD3 agonist)
CCOC(=O)C1=C(C)NC(C)=C(C(=O)OC)C1c1ccco1 (centres undefined)	none
CCOC(=O)N1CCN(C(=O)CCn2c(=S)[nH]c3ccsc3c2=O)CC1	D1 antagonist -49
COc1ccc(/C=C/C(=O)Nc2cc(C)nn2-c2nc3ccccc3[nH]2)cc1	D1 antagonist -41.5
CCN(CCCNC(=O)CSc1cc(=O)n(CC)c2ccccc12)c1ccccc1	none (no result: DRD3 antagonist)
O=C(/C=C/c1ccccc1)NC(NC(=S)Nc1cc(Cl)ccc1Cl)C(Cl)(Cl)Cl (centres undefined)	D1 antagonist -37, DRD3 antagonist inconclusive
Cc1ccc(Cn2cc(CCC(=O)NCc3ccccc3F)c3ccccc32)cc1	none (no result: DRD3 antagonist)
CCN(c1ccccc1)S(=O)(=O)c1nnc(NC(=O)C(C)C)s1	none
Fc1ccc(NC(=S)NC2CCN(Cc3ccccc3)CC2)cc1	DRD3 antagonist -55
Cc1cc[n+](-c2[nH]c(=O)sc2/C=N/NC([S-])=Nc2ccccc2)cc1	none
Cc1cccc(NC(=O)CSc2ncc(-c3ccc(Br)cc3)[nH]2)c1	none (no result: DRD3 antagonist)
CN(C)CCCOc1cccc(Cl)c1	DRD3 antagonist inconclusive
CC1CCN(CC(O)COc2cccc(F)c2)CC1 (centres undefined)	DRD3 antagonist -57.1 (no result: D1 potentiator)
CCCNCC(O)COc1ccccc1C(=O)CCc1ccccc1 (centres undefined)	D1 antagonist -52 (no result: DRD3 antagonist, D1 agonist, D1 potentiator, DRD3 agonist)
COc1cc(C(=O)NCC(c2ccccc2)N(C)C)ccc1OCc1c(C)noc1C (centres undefined)	DRD3 antagonist -100
COc1ccc(C(C(=O)NC2CCCC2)n2c(CSCCOc3ccccc3)nc3ccccc32)cc1 (centres undefined)	none (no result: D1 antagonist, D1 agonist, D1 potentiator)
CCOc1ccc(S(=O)(=O)NCCC(=O)N(C)CC(=O)Nc2ccc(OC)cc2)cc1	D1 antagonist -43
COc1cc(NC(=O)N[C@@H](Cc2c[nH]c3ccccc23)C(=O)O)c(C(=O)O)cc1OC	none
COC(=O)C1(C)NC(c2ccc(O)cc2)C2C(=O)N(c3ccc(C)cc3)C(=O)C21 (centres undefined)	D1 antagonist -42
CCOc1ccccc1NC(=O)CSc1nnc(CNC(=O)COc2ccc(Cl)cc2)o1	D1 antagonist -38.0
O=C(Nc1ccc(Oc2ccc(C(F)(F)F)cn2)c(Cl)c1)C1CC1	D1 antagonist -32
COC(=O)c1cccc(S(=O)(=O)N2CCN(c3nc4ccccc4s3)CC2)c1	DRD3 antagonist -68

Screening data: PubChem BioAssay, National Center for Advancing Translational Sciences (NCATS)
